Screens deposited in PubChem by Fisher Drug Discovery Resource Center.
Shown are actives, neighbours in structure and some others; about 0.28% of the full set was active somewhere.
mcGAS inh: cyclic GMP-AMP synthase inhibitors, mouse, primary biochemical chemiluminescence; Q8C6L5; recombinant cGAS, Kinase-Glo ATP depletion luminescence; inhibition, % at 12.5 µM; 0.15% of 160,000 active;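 note: 0% = negative control wells and 100% = reference inhibitor with no enzyme activity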
NPYLR7 agonist: agonists of mosquito NPYLR7 receptor, primary screen, cell-based, Aedes aegypti, calcium fluorescence, mosquito biting behavior; activation, % at 10 µM; Aedes aegypti neuropeptide Y-like receptor 7 (NPYLR7); HEK293T NPYLR7/Galpha15, GCaMP6s calcium fluorescence; 0.15% of 270,000 active; in the data active = activation above about 40%;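 note: 0% = vehicle and 100% = reference agonist at the receptor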
hcGAS inh: Primary biochemical luminescence assay for human cyclic GMP-AMP synthase inhibitors; 0.081% of 290,000 active; recombinant h-cGAS, ATP depletion, Kinase-Glo luminescence; AID 1259398, 2018; inhibition, % at 12.5 µM;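 note: 0% = vehicle reaction and 100% = reaction without DNA for no activity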
Target sequence (Q8N884 whole entry, looked up): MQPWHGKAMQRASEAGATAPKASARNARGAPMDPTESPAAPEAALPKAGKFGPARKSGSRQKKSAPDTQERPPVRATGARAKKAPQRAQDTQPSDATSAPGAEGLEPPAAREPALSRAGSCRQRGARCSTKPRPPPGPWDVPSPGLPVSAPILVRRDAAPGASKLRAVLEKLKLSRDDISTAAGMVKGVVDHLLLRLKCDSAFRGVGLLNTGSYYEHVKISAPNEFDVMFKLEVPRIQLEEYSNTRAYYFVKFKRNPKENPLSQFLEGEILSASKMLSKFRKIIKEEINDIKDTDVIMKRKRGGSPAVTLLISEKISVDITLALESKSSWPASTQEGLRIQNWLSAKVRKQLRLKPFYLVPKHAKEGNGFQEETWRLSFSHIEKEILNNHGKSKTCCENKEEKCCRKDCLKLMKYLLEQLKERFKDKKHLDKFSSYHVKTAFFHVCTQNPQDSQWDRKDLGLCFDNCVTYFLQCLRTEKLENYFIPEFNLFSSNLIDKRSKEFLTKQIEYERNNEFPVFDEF
Starred values were filed as active, the others as inactive; nt = no result given; ! = repeats disagree. Cut-off read from the data, not from the text of the source, unless noted: active = inhibition above about 40%; inactive = the rest.

SMILES	mcGAS inh	NPYLR7 agonist	hcGAS inh
CCOC(=O)C1CCCN(CC(=O)N2N=C(c3ccccc3Cl)CC2c2ccc(Cl)cc2)C1 (stereo unspecified)	-0.1	42.0*	2.1
CCCCn1c(O)c(C=C2C=Nc3ccccc32)c(=O)[nH]c1=O	6.4	5.5	0.4
CC(=O)C1=C(O)C=C2Oc3c(C(C)=O)c(O)c(C)c(O)c3C2(C)C1=O (stereo unspecified)	85.6*	0.9	77.6*
COc1ccc(/C=C/C(=O)c2ccc(O)cc2O)cc1	nt	-16.7	-1.3
CC(C)Oc1c(-c2ccco2)c(=O)c1=O	nt	-6.3	65.8*
CCC(=O)C(C#N)c1nnc(-c2ccccc2)s1 (stereo unspecified)	nt	8.2	56.1*
CCC1C(=O)C(c2ccccn2)C(=N)N1c1ccccc1 (stereo unspecified)	-9.4	1.9	-6.1
O=C(c1ccccc1OC(F)(F)F)N1CCC(Cc2ccc3c(c2)OCO3)CC1	-7.4	-1.4	-3.8
CCOc1cccc2sc(=NC(=O)c3ccnn3C)n(CC)c12	-9.7	nt	-5.3
O=C(CN1CCc2ccccc2C1)N1N=C(c2ccccc2F)CC1c1ccc(Cl)cc1 (stereo unspecified)	-3.4	14.5	60.1*
O=C(c1cnccn1)N1CCc2[nH]c3c(Cl)cc(Cl)cc3c2C1	21.8	3.4	17.6
CCOC(=O)c1[nH]c2c([N+](=O)[O-])cc(C)cc2c1CCN1C(=O)c2ccccc2C1=O	-7.4	4.5	4.1
O=C(NCC1(c2ccccc2)CCOCC1)c1cn(C2CC2)cc(C(=O)NC2CCCCC2)c1=O	-9.0	21.0	-4.9
NC(=NCCCCCCN=C(N)N=C(N)Nc1ccc(Cl)cc1)N=C(N)Nc1ccc(Cl)cc1	-3.6	70.4*!	-3.8
CCN1C(=O)/C(=C\C=C2/Sc3ccccc3N2CC)N(c2ccccc2)C1=S	-4.0	-1.9	-5.2
Cc1ccc(F)cc1CC(=O)NC1C=CS(=O)(=O)C1 (stereo unspecified)	3.2	8.1	-0.8
COCCOc1ccc(NC(=O)N(C)C(C)C2(C)CC2)cn1 (stereo unspecified)	-15.4	134.0*	-6.7
CCCN(Cc1cc(C)ccc1C)CC(O)Cc1ccccc1 (stereo unspecified)	62.3*	3.3	-5.3
Cc1nn(CC(=O)NCCC2=CCCCC2)c(C)c1S(=O)(=O)N(C)C	nt	-1.1	-9.2
COc1cccc(-c2cc(C(=O)N3CCC(n4c(=O)[nH]c5ccccc54)CC3)n3nc(C(C)(C)C)cc3n2)c1	-7.1	19.6	-2.9
Cc1cnccc1N1CCCN(C(=O)c2cnn3ccn(C)c23)CC1	-14.9	3.9	-5.2
Cc1nc(SCc2cccc(C(=O)N3CCCC3)c2)nc(N2CCN(c3ccccc3Cl)CC2)c1C	-5.1	13.3	-2.1
CCN1C(=Cc2cc(C)[n+](CCOC)c(C)c2)Sc2ccccc21	nt	123.5*	3.6
COc1ccc(-c2nc(CN(C)C(C)c3ccon3)c(C)o2)cc1OC (stereo unspecified)	-4.9	5.5	-1.9
CCC(Nc1cc2oc3ccccc3c2cc1OC)C(=O)OC (stereo unspecified)	nt	-0.8	-7.4
SMILES	mcGAS inh	NPYLR7 agonist	hcGAS inh
CCOC(=O)C1CCN(C(=O)C(C)n2ccsc2=NC(=O)c2cccc(C(F)(F)F)c2)CC1 (stereo unspecified)	nt	-8.2	3.0
O=C(C1CCCN(c2nc3nonc3nc2N2CCCCCC2)C1)N1CCOCC1 (stereo unspecified)	nt	7.5	6.0
COc1cccc(-c2cccc(-c3ccc(NC(=O)c4ccc([N+](=O)[O-])o4)cc3)n2)c1	-5.3	1.6	-1.6
COc1cccc(/C=C2\Oc3c(ccc4c3CN(C3CC3)CO4)C2=O)c1OC	-6.6	4.9	-5.3
N#C/C(=C\c1ccc(N2CCCCC2)s1)c1cccc(Cl)c1	nt	28.2	-1.5
O=[N+]([O-])c1ccc2c(c1)S(=O)(=O)C=C2	86.1*	8.3	1.6
c1cnc(-n2cncn2)c(CNc2cc(N3CCOCC3)ncn2)c1	-13.4	10.8	-4.5
N#Cc1cccc(-c2cnc3c(c2)CCN3Cc2nc3ccccc3s2)c1	nt	22.4	-8.1
O=C(O)c1c[nH]c2cc(C(F)(F)F)ccc2c1=O	-3.2	-0.4	-4.8
Cc1ccc(NC2C=CS(=O)(=O)C2)cc1C (stereo unspecified)	-2.7	110.3*	-2.9
COC(=O)C1=C(C)NC(C)=C(C(=O)OC)C1c1ccccc1[N+](=O)[O-]	50.9*	14.2	16.7
O=c1c2ccccc2oc2ccccc12	-3.6	0.7	-7.8
COCCN(Cc1ccc(C)cc1)CC(O)COCC(C)C (stereo unspecified)	90.1*	17.8	1.2
CCNC(=O)CSc1ccc2c3c(cccc13)C(=O)c1ccccc1-2	nt	36.9	2.0
